Shown are actives, neighbours in structure and some others; about 8.3% of the full set was active somewhere.
MARV entry inh = Marburg virus entry inhibition; 300,000 compounds, 1.8% hits; Marburg virus pseudotyped entry inhibition, cell reporter; Potency, µM (titrated, usually from 37.8 µM), for inactives: at the highest dose activity change, negative = inhibition, usual class: inhibitors; calls by dose curve; tested in HEK293 cells; further: potency means the concentration at half of the fitted maximal effect
Lassa entry inh = Lassa virus entry inhibition | Lassa virus pseudotype entry inhibition, cell reporter | Potency, µM (series often up to 37.9 µM), for the others: top-dose activity change, negative = inhibition, hits mostly inhibitors | 300,000 compounds, 1.2% hits | AID 540256; calls by dose curve; tested in HEK293 cells; further: potency means the concentration at half of the fitted maximal effect; nearly all actives have a fitted effect of over 50% in size
HCV inh = blocks hepatitis C virus; Huh7.5.1 HCVcc-Cre infection, luciferase reporter, 44 h; Potency, µM (doses to about 41.8 µM), for the others: top-dose activity change, negative = inhibition, actives largely listed as inhibitors; 340,000 compounds, 3.4% hits; AID 651820; further: potency means the concentration at half of the fitted maximal effect
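1,000 cells/well; 4 h culture; + compound; + HCVcc-Cre (~0.5 moi); 44 h; luciferase substrate, RT 15 min; read 15 sec.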
HCMV inh = inhibitors of human cytomegalovirus | activity change, negative = inhibition, % at 57.5 µM | AID 1259415 | 410,000 compounds, 4.5% hits | HFF cells, HCMV-luciferase reporter, 72 h; active compounds read low; in the data active means activity change below about -60%; inconclusive means no clear call, values can overlap the other calls; inactive means above about -39%
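Compounds were evaluated in HFFs infected with an HCMV luciferase reporter virus (MOI 1 PFU/cell). Luciferase in lysates collected 72 h post infection served as the replication measure.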
FMDV antiviral = foot and mouth disease virus antiviral activity | FMDV antiviral cell-based qHTS | Potency, µM (titrated, usually from 57.9 µM), for the others: top-dose activity change, negative = inhibition, most hits filed as inhibitors | 410,000 compounds, 1.2% hits | AID 1159524; calls by dose curve; tested in HEK293T cells; further: read-out not given here; potency means the concentration at half of the fitted maximal effect; nearly all actives have a fitted effect of over 45% in size
FBPA Giardia inh = blocks Giardia fructose-bisphosphate aldolase activity; purified Giardia FBPA; A8B2U2; AID 2451; 290,000 compounds, 0.71% hits; Potency, µM (top dose mostly 59.6 µM), inactives show at the top dose activity, negative = inhibition, usual class: inhibitors; further: potency means the concentration at half of the fitted maximal effect; nearly all actives have a fitted effect of over 55% in size
Target sequence (A8B2U2 whole entry, looked up): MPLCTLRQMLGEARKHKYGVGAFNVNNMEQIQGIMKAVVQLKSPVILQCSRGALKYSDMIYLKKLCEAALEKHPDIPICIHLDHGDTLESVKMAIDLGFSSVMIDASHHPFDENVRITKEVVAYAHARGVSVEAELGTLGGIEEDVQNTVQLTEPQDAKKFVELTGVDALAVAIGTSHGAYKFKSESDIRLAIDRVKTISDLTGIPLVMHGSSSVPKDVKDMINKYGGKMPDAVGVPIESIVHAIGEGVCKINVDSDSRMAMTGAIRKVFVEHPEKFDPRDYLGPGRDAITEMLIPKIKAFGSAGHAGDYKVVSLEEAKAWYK
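Giardia FBPA (40 nM reagent) was preincubated 10 min at RT with compound (up to 57.5 uM final), then substrate plus GAPDH/TPI/NAD/arsenate coupling system with diaphorase/resazurin was added; resorufin fluorescence (525/598 nm) was read after 20 min.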
Numbers without * were called inactive; ? = inconclusive; · = no result shown; ! = not confirmed by another sample; [ ] = remark or other dose. Unless noted, the call rests on the fitted dose curve; in most records, active means well fitted curve in the direction sought with a large enough effect; inconclusive means small, poorly fitted or top-dose-only effect, or another doubt; inactive means no such curve, though single readings can be large; an effect the other way counts as inactive or inconclusive. On the % scale 0 is the no-effect control and ±100 the full control effect.

SMILES	MARV entry inh	Lassa entry inh	HCV inh	HCMV inh	FMDV antiviral	FBPA Giardia inh
Cc1sc2ncnc(N3CCC(C(=O)Nc4cc(S(C)(=O)=O)ccc4Cl)CC3)c2c1C	?	-3%	?	-33	?	·
O=C(c1ccc2c(c1)OCO2)N1CCC2(CC1)Oc1ccc(F)cc1C(=O)C21CC(c2ccc(Cl)cc2)=NO1 (centres undefined)	·	·	10µM*	0	-18%	-8%
CCC(/C=C/C(C)C1CCC2C3CCC4=CC(=O)CC[C@@]4(C)C3CC[C@@]12C)C(C)C (some centres undefined)	·	·	·	·	2%	4%
O=C(N/N=C\c1cc(Cl)ccc1O)c1ccc(S(=O)(=O)N2CCCCC2)cc1	?	?	3.5µM*	-103*	-22%	18%
CN(C)c1cc(O)c(C(=S)Nc2ccccc2)c(N(C)C)c1	?	10%	11µM*	40	4%	?
CC1=C(C(=O)N(C(C)C)C(C)C)CC(CC(=O)NC2CCCCC2)C(=O)N1Cc1ccc(C(C)(C)C)cc1 (centres undefined)	·	·	·	-88*	8%	·
CCCCCCCCNCCS(=O)(=O)NCCCCCCCC	·	·	3.2µM*	-102*	?	·
O=C(Nc1ccc(Br)cc1)c1ccc(F)c(S(=O)(=O)NC2CCCCCC2)c1	·	?	·	-98*	-25%	·
OC[C@@H]1OC(O)[C@@H](O)[C@H](O)[C@H]1O (some centres undefined)	·	·	·	·	·	3%
OC[C@H]1OC(O)[C@H](O)[C@@H](O)[C@H]1O (some centres undefined)	·	·	-15%	-61*	-22%	7%
CC(C)OC(=O)N(C)C[C@H]1OCc2cn(nn2)CCCC(=O)N([C@@H](C)CO)C[C@@H]1C	·	·	·	-3	·	·
COC1=C(CC=C(C)C)C2=C(CCC(=O)O2)CC1	5%	·	·	·	·	·
O=C(CCn1c(=O)c2sccc2n(Cc2ccccc2F)c1=O)NCc1ccc2c(c1)OCO2	3%[46.1 µM]	6%[46.1 µM]	·	-8	-13%	·
COc1ccc(-c2csc(N(CCCN3CCOCC3)C(=O)c3ccco3)n2)cc1	?	?	10µM*	24	-15%	-10%
CCc1ccccc1OCC(=O)Nc1nc(-c2cccnc2)cs1	?	-24%	?	-65*	?	?
CCOC(=O)C1(CCOc2ccccc2)CCN(Cc2ccc(CO)o2)CC1	?	-14%[46.1 µM]	?	-35	-25%	1%
CC1CCC(NC(=O)c2ccc3c(c2)OCO3)CC1 (centres undefined)	?	3.5µM*	-8%	32	-25%	·
COC(=O)c1c(OCCN2CCCCC2)cc(=O)n2c1CCN(Cc1cccc3nccnc13)CC2	·	·	·	·	2%	·
COc1ccc(-c2csc(N(C)C(=O)c3ccco3)n2)cc1	10%	-13%	5%	13	48%	19%
COc1ccccc1-c1c(C)nn2c(N3CCCCCC3)cc(C)nc12	?	?	13µM*	-96*	28µM*	1%
CC[C@H](C)[C@H](N)C(=O)N[C@@H](CCCNC(=N)N)C(=O)N[C@@H](CCC(N)=O)C(=O)NCC(=O)N1CCC[C@H]1C(=O)N[C@@H](CCCCN)C(=O)N[C@@H](CCC(=O)O)C(=O)N1CCC[C@H]1C(=O)N[C@@H](Cc1ccccc1)C(=O)N[C@@H](CCCNC(=N)N)C(=O)N[C@@H](CC(=O)O)C(=O)N[C@@H](Cc1ccc(O)cc1)C(=O)N[C@H](C(=O)N[C@@H](CC(=O)O)C(=O)N[C@@H](CCCNC(=N)N)C(=O)N[C@@H](Cc1ccccc1)C(=O)N[C@@H](Cc1ccc(O)cc1)C(=O)N[C@@H](CCCCN)C(=O)N[C@H](C(=O)N[C@@H](CC(C)C)C(=O)O)[C@@H](C)O)C(C)C	·	·	·	·	·	1%
CCCNC(=O)c1c[nH]c2ccc(S(=O)(=O)N(C)c3ccc(OCC)cc3)cc2c1=O	?	?	22µM*	?	?	-2%
CCCNC(=O)NC(=O)COC(=O)c1ccc(S(=O)(=O)N(C)c2ccccc2OC)cc1	?	-5%	2%	22	17%	-8%
FC(F)(F)c1cccc(CN2CCC(c3cc(-c4cccs4)n[nH]3)CC2)c1	?	?	?	-79*	-13%	-17%
Cc1nn(-c2ccccc2)c(C)c1CN(C)C(=O)c1ccc(S(=O)(=O)NCc2ccco2)cc1	·	·	14µM*	-33	-28%	·
SMILES	MARV entry inh	Lassa entry inh	HCV inh	HCMV inh	FMDV antiviral	FBPA Giardia inh
CCc1ccc(C2Sc3ccccc3NC3=C2C(=O)c2ccccc23)cc1 (centres undefined)	?	?	·	-85*	54%	·
CC(C)(C)c1cc(C(=O)NNc2cc(C(F)(F)F)ccc2Cl)n(Cc2ccccc2)n1	?	?	?	-90*	?	-11%
CCCc1cc(=O)n2nc(N3CCC(C(=O)N4CCN(c5ccc(OC)cc5)CC4)CC3)sc2n1	·	·	?	-87*	?	·
CCOc1ccc(CCNC(=O)c2cccc(S(=O)(=O)N3CCCCC3)c2)cc1OCC	?	-24%	?	-7	28µM*	·
COc1ccc(Cl)cc1NC(=O)Cn1nnc(C(=O)NCc2ccc3c(c2)OCO3)c1N	-2%[46.1 µM]	-11%[46.1 µM]	2%	-33	-9%	-21%
Cc1nc(-c2ccc(NC(=O)c3ccccc3)cc2)cs1	·	·	11µM*	?	-42%	-2%
Cc1ccccc1C(=O)Nc1ccc(OCc2cc(=O)n3ccccc3n2)cc1	·	?	·	?	5%	·
CCCNC(=O)C1(C)CCN(C(=O)c2ccccc2F)C1 (centres undefined)	·	·	·	10	-13%	·
Cc1ccc(C2=NCC(C)n3c2c2ccc(C(F)(F)F)cc2[n+]3[O-])cc1 (centres undefined)	·	·	·	23	·	·
CCCCC(CC)CNC(=O)c1[nH]c(C)c(C(C)=O)c1C (centres undefined)	-2%	·	-30%	-65*	29%	1%
COCC1CCCN(Cc2ccc3c(c2)CN(C(=O)c2cccnc2OC)CCO3)C1 (centres undefined)	·	·	·	·	-10%	·
Cc1ccc2c(c1)COc1c3ccc(C(=O)O)cc3nn1-2	·	·	18%	0	10µM*	0%
CCNc1nc(NCC)nc(-n2nc(C)cc2C)n1	8%	-4%	?	?	·	15%
Cc1cccc(CN2C(=O)c3ccccc3Sc3ccc(C(=O)NCCCN4CCOCC4)cc32)c1	·	-13%[46.1 µM]	-10%	-64*!	-11%	·
Cc1cc(OCc2cc(C(=O)NCCN3CCCCC3CO)no2)cc(C)c1Cl (centres undefined)	?	?	8.9µM*	-11	-19%	·
O=C1NC(=Nc2ccccc2)S/C1=C\c1cccn1-c1ccccc1	?	?	2.8µM*	-25	0%	-2%
COc1ccc(OCC(O)CNCCOc2ccccc2OC)c(C(C)(C)C)c1 (centres undefined)	·	·	18µM*	-67*	?	?
Cc1nn(-c2ccccc2)nc1CNC(=O)CC(C)(C)C	·	·	5%	23	-24%	6%
Cc1c(C(=O)c2ccc(F)cc2)c2ccccn2c1CCc1ccccn1	?	8%[46.1 µM]	?	-16	40µM*	-21%
COC(=O)NC(c1cccs1)C(C(C)=O)C(=O)OC (centres undefined)	·	·	·	·	·	0%[12.9 µM]
COc1cccc(-c2nc(CS(=O)(=O)CC(=O)Nc3ccc(F)cc3F)c(C)o2)c1	-25%[46.1 µM]	?	11µM*	26	?	9%

Source: PubChem (National Center for Advancing Translational Sciences (NCATS))
